Reference: PubChem BioAssay AID743445 (Broad Institute, 2014)
Among all 310,000 compounds or so, about 1,700 (0.55%) were called active. The sample as a whole holds a higher share of actives than the screen did. Values without a mark were called inactive. Rule as the data show it: active = inhibition above about 50%; inactive = the rest.

molecular target: Histone-lysine N-methyltransferase NSD2 (Homo sapiens) (UniProt O96028); assay: blockers of NSD2 lysine methylation activity – biochemical, AlphaScreen, single concentration, set 2, primary screen (AID 743445); conditions: NSD2 peptide methylation, 120 min, at 12.5 µM, stronger effect = higher value
Sequence (O96028 whole entry, looked up): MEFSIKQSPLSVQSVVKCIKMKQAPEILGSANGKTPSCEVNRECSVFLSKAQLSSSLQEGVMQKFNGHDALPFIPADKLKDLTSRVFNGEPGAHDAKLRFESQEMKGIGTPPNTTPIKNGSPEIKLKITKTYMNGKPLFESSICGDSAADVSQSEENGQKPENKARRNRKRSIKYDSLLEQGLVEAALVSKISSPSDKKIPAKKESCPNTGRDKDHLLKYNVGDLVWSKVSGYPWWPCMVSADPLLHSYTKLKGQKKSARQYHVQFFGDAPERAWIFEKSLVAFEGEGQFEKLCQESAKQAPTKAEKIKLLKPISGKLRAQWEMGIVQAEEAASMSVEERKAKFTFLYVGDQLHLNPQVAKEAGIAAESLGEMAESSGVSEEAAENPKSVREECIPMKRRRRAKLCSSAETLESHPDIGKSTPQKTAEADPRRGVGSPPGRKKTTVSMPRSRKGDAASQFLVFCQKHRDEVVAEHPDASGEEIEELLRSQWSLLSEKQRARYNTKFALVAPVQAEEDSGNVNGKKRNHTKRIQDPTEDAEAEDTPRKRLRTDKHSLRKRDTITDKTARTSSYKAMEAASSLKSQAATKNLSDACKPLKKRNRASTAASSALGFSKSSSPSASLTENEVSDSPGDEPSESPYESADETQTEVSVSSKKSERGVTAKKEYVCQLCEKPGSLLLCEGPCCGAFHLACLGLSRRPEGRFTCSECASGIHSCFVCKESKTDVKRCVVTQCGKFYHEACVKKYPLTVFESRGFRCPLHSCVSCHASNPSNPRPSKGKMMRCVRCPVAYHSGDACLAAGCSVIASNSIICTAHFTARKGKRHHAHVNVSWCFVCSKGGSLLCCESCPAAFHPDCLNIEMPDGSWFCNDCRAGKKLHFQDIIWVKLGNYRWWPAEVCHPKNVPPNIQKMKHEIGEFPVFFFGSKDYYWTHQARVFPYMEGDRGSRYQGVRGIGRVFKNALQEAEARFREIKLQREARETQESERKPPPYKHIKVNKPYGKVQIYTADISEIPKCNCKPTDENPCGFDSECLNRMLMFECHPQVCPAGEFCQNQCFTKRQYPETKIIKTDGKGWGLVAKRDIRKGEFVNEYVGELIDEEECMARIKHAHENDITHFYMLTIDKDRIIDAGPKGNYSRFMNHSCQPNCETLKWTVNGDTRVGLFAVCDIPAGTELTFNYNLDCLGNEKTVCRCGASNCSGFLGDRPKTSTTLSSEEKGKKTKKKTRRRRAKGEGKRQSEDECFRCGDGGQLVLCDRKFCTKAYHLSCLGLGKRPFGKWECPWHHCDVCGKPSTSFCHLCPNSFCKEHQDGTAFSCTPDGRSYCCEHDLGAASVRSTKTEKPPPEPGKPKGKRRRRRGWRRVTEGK

| Structure (SMILES) | inhibition |
| --- | --- |
| C=CCc1cccc2cc(C(=O)NC3CCCC3)c(=O)oc12 | -2.76% |
| O=C(O)c1ccccc1/C=N/Nc1ccc(S(=O)(=O)Nc2ccc(Cl)cc2)cc1[N+](=O)[O-] | 14.9% |
| O=C1Nc2cc(C(=O)N3CCC(N4CCCCC4)CC3)ccc2S/C1=C\c1ccccc1 | 50.2% (active) |
| CCOc1ccc(/C=C/C(=O)OCC(=O)c2ccccc2OC)cc1OC | -0.606% |
| CCOc1ccccc1Nc1nnc(SCC(=O)Nc2cc(C)on2)s1 | -5.24% |
| COC(=O)[C@@H](Cc1ccccc1)NC(=O)NCCc1ccccc1 | 0.664% |
| Nc1ccn([C@@H]2O[C@H](C(=O)N[C@H]3CCCCNC3=O)[C@@H](O)[C@H]2O)c(=O)n1 | -3.79% |
| Cc1ccc(NC(=O)c2cc(C)nn2-c2ccccc2)c(C)c1 | -1.54% |
| C/C(CC(=O)NC(C)(C)C)=N\NC(=O)c1ccco1 | -3.83% |
| CN(C)S(=O)(=O)c1cccc(NC(=O)COC(=O)/C=C/c2cccs2)c1 | -17% |
| COc1ccc(C(=O)N2CCCCC2c2cc(C(=O)Nc3ccc(F)c(Cl)c3)no2)cc1 (stereo not drawn) | -0.843% |
| CC1(C(=O)Nc2cccc(Oc3ccccc3)c2)CCN1Cc1ccccc1Cl (stereo not drawn) | -0.732% |
| Clc1ccc(-n2c(SC/C=C/c3ccccc3)nnc2-c2ccco2)cc1 | 1.46% |
| O=C(NCc1ccco1)C1(c2ccc(Cl)cc2)CCCC1 | 3.15% |
| O=C(NCc1cccnc1)c1cc(C2CCCN(C(=O)CCCc3ccccc3)C2)on1 (stereo not drawn) | -1.28% |
| N#Cc1ccc(CSc2nnc3ccccn23)cc1 | -1.73% |
| COc1ccc(NC(=O)C2Cc3c(-c4ccc(Cl)cc4)ccnc3O2)cc1 (stereo not drawn) | 54.6% (active) |

| Structure (SMILES) | inhibition |
| --- | --- |
| Cc1nc2cc(NC(=O)NCc3ccccc3)ccc2o1 | -1.07% |
| COC(=O)CC1CCc2cc(C)cc(C(CC(C)C)NC(=O)[C@H](CC(C)C)NC(=O)OCc3ccccc3)c2O1 (stereo partly drawn) | -2.73% |
| O=C(NC1=CC(=O)c2ccccc2C1=O)c1ccccc1 | 40.2% |
| COc1ccc(C(C)NC(=O)C23CC4CC(CC(C4)C2)C3)cc1 (stereo not drawn) | 0.365% |
| O=C(Nc1ccc(N2CCOCC2)cc1)C1=COCCO1 | -0.182% |
| O=C(NCc1ccccc1)[C@@H]1CCCN1C(=O)[C@@H](NS(=O)(=O)c1ccc(F)cc1F)C1CCCCC1 | -1.37% |
| CC(C)CSc1nnc(-c2cccnc2)n1Cc1ccccc1 | -2.26% |
| COc1ccc(-n2c(SCC(=O)Nc3ccccc3-c3ccccc3)nnc2-c2cccnc2)cc1 | 3.15% |
| C=CCn1c(=NC(=O)c2ccc(S(=O)(=O)N3CCCC3)cc2)sc2cc(NC(C)=O)ccc21 | 96.1% (active) |
| Cc1ccccc1-n1nc(C)c2cc(C(=O)NC3CC3)sc21 | 0.032% |
| O=C(CCS(=O)(=O)c1ccccc1)Nc1ccc(Cl)c(Cl)c1 | -0.439% |
| CCCC(=O)N1CCC1(C)C(=O)NCc1ccc(C(C)C)cc1 (stereo not drawn) | 0.789% |
| CC(=O)Nc1ccc(S(=O)(=O)Nc2ccc(N3CCCCC3)cc2)cc1 | 11.4% |
| CCCCCCCCC(=O)NCCOc1ccccc1 | 1.73% |
| Cc1ccc(C(=O)Cn2cc([N+](=O)[O-])nc2C)cc1 | 55.2% (active) |
| N#Cc1ccc(CSc2ncccn2)cc1 | 67.5% (active) |
